Here are results for 39 compounds from PubChem BioAssay (EPA / NIEHS).

Where “and” joins values, the source holds several entries; their conditions need not be identical. Identical values can stand only once. Where a structure was tested more than once in an assay, its records may differ in their call. Calls of active or inactive are those of the source. How the source made its calls: active means hit-call score of the fitted dose curve at least 0.9, where 1 is the maximum; inactive means score below 0.9.

This assay is described as follows: ATG_Sox_CIS: Attagene CIS-FACTORIAL HepG2 Assay for human SRY-box transcription factor (SOX) (AID 2282960). Conditions: HepG2 Attagene cis-factorial SOX reporter, mRNA; actives raise or lower the signal. Here is the method:
ATG_CIS is a cell-based, multiplexed-readout assay that uses HepG2, a human liver cell line, with measurements taken at 24 hours after chemical dosing in a 24-well plate.ATG_Sox_CIS is one of 52 assay component(s) measured or calculated from the ATG_CIS assay. It is designed to make measurements of mRNA induction, a form of inducible reporter, as detected with fluorescence intensity signals by Reverse transcription polymerase chain reaction (RT-PCR) and Capillary electrophoresis technology.Data from the assay component ATG_Sox_CIS was analyzed into 1 assay endpoint. This assay endpoint, ATG_Sox_CIS, was analyzed with bidirectional fitting relative to DMSO as the negative control and baseline of activity. Using a type of inducible reporter, measures of mRNA for gain or loss-of-signal activity can be used to understand the reporter gene at the transcription factor-level as they relate to the gene SOX1. Furthermore, this assay endpoint can be referred to as a primary readout, because this assay has produced multiple assay endpoints where this one serves a reporter gene function. To generalize the intended target to other relatable targets, this assay endpoint is annotated to the dna binding intended target family, where the subfamily is HMG box protein.
Human liver HepG2 cells are transiently transfected with multiple reporter transcription units (MRTUs) in 6-well plates using FuGene 6 reagent (Roche; 3 ml FuGene/1 mg DNA). The MRTU constructs are regulated by a cis-regulating element (promoter). […] A major difference between the CIS and TRANS system is that in CIS activities of endogenous TFs are measured, whereas the TRANS assay evaluates changes in activities of exogenous, chimeric NR-Gal4 proteins. […] At the end of 24 hour incubation, total RNA was isolated using TriZol reagent (Invitrogen). The isolated RNA is then reverse-transcribed using oligo(dT) primer and Mo-MLV reverse transcriptase (Invitrogen) with DNAse I (Ambion) treatment for 30 min. The one-tenth of the produced cDNA was amplified by PCR using Taq DNA polymerase (Invitrogen) and two reporter sequence-specific primers. The PCR products were fluorescently labeled by primer extension with 6-arboxyfluorescein (6-FAM) 5'-labeled reporter sequence-specific primer (2 min at 95 C, 20 s at 68 C and 10 min at 72 C) and these products were digested with 5U of HpaI (New England Biolabs) for 2h at 37 C. The fragments were purified using Qiaquick PCR columns (Qiagen), analyzed on an ABI 3130xL genetic analyzer (Applied Biosystems) with peak positions identified by using a set of X-rhodamine (ROX)-labeled MapMarker1000 molecular weight standards (BioVentures). The raw capillary electrophoresis data was processed using Attagraph software (Attagene).
Consider `c1ccc2cc3c(ccc4ccccc43)cc2c1`, for which the compound was called inactive.

As to `CC#C[C@]1(O)CC[C@H]2[C@@H]3CCC4=CC(=O)CCC4=C3[C@@H](c3ccc(N(C)C)cc3)C[C@@]21C`, the call was inactive.

For `CCCCC(CC)COC(=O)CCCCC(=O)OCC(CC)CCCC` (stereo not given), the compound was called inactive.

As to `CCC(C)(C)C1CCC(O)CC1` (stereo not given), the result was inactive.

`CC(C)CCCCCCOC(=O)CCCCC(=O)OCCCCCCC(C)C`: the result was inactive.

As for `c1ccc2c(c1)Cc1ccccc1-2`, the result was inactive.

Turning to `COCC(C)O` (stereo not given), the result was inactive.

For `N#C[C@@H]1CC(F)(F)CN1C(=O)CNC1CC2CCC(C1)N2c1ncccn1` (stereo not given in full), the compound was called inactive.

Take `O=c1c(-c2ccc(O)cc2)coc2cc(O)ccc12`: the compound was classed as inactive.

Regarding `CCCOC(=O)c1ccc(O)cc1`, the outcome was inactive.

As to `COc1ccc([N+](=O)[O-])cc1N`, the compound was classed as inactive.

For the compound `NC(=O)N(O)[C@@H]1C=C[C@H](Oc2cccc(Oc3ccc(F)cc3)c2)C1`, the compound was classed as inactive.

Consider `CC[C@H](c1ccc(O)cc1)[C@@H](CC)c1ccc(O)cc1`, for which the outcome was inactive.

`O=C(O)c1ccccc1C(c1ccc(O)cc1)c1ccc(O)cc1`: the compound was classed as inactive.

With `OCCC(F)(F)C(F)(F)C(F)(F)C(F)(F)C(F)(F)C(F)(F)C(F)(F)C(F)(F)F`, the AC50 is 33.4 µM (active) and 150 µM (active).

For `COCC(C)OCC(C)O` (stereo not given), the compound was called inactive.

With `C#C[C@]1(O)CC[C@H]2[C@@H]3CCC4=CC(=O)CC[C@@H]4[C@H]3CC[C@@]21C`, the outcome was inactive.

With `NC(=O)N1C(=O)C(C(=O)c2cc(Cl)cs2)c2cc(F)c(Cl)cc21` (stereo not given), the compound was called inactive.

For the compound `Oc1cccc(O)c1`, the outcome was inactive.

Take `CCCCOCCO`: the compound was called inactive.

Take `CC(=O)CC(C)(C)O`: the outcome was inactive.

With `CC(O)C(=O)O` (stereo not given), the compound was classed as inactive.

As to `COC(=O)CCCCC(=O)OC`, the outcome was inactive.

With `COc1cc(CCC(=O)CC(=O)CCc2ccc(O)c(OC)c2)ccc1O`, the compound was classed as inactive.

Consider `Oc1cc2ccccc2c2ccccc12`, for which the compound was classed as inactive.

`CCc1ccc(CCOc2ccc(CC3SC(=O)NC3=O)cc2)nc1` (stereo not given): the outcome was inactive.

For `CCCOc1sc(C(=O)N2CCC(c3cc(CN)ccc3F)CC2)c(C)c1Br`, the call was inactive.

As to `CCCCCCCCOC(=O)CCCCCCCCC(=O)OCCCCCCCC`, the compound was classed as inactive.

Regarding `CC(O)CO` (stereo not given), the call was inactive.

Consider `CCCCCCC(=O)O`, for which the call was inactive.

As for `Nc1cccc2c(N)cccc12`, the compound was classed as inactive.

As for `CC(C)(C)c1cccc(C(C)(C)C)c1O`, the compound was called inactive.

For the compound `CCC(=C(c1ccc(O)cc1)c1ccc(OCCN(C)C)cc1)c1ccccc1`, the concentration at half-maximal activity (AC50) is 7.1 µM (active) and 11.3 µM (active); the result was inactive.

For the compound `CCN(CC)CCNc1ccc(CNC=O)c2sc3ccc(OC)cc3c(=O)c12`, the result was inactive.

As to `c1ccc2c(c1)ccc1ccccc12`, the compound was called inactive.

As to `CC(=O)NC1(c2cccc(F)c2)CCN(CC[C@@]2(c3ccc(Cl)c(Cl)c3)CN(c3ccccc3)C(=O)CO2)CC1`, the half-maximal activity concentration (AC50) was 55.9 µM (active).

In the case of `Cc1oc(-c2ccccc2)nc1CCOc1ccc(C[C@H](Nc2ccccc2C(=O)c2ccccc2)C(=O)O)cc1`, the compound was called inactive.

Consider `OC1CCCCC1`, for which the compound was called inactive.

Consider `O=C(O)Cc1cc(I)c(Oc2cc(I)c(O)c(I)c2)c(I)c1`, for which the AC50 is 23.4 µM (active) and 18.1 µM (active).
